The list is not random: actives were taken first. Their share in the collection is about 3.8%.
CBFb RUNX1 block = CBF-beta/RUNX1 interaction disruption; Q01196+Q13951; AlphaScreen CBFb-His/RUNX1-biotin binding, biochemical; Potency, µM (titrated, usually from 59.8 µM), without a hit: top-dose activity, negative = inhibition, hits mostly inhibitors; 230,000 tested, under 10 active; AID 1477; also: % of control where 0% means no effect
Target sequence (Q01196 whole entry, looked up): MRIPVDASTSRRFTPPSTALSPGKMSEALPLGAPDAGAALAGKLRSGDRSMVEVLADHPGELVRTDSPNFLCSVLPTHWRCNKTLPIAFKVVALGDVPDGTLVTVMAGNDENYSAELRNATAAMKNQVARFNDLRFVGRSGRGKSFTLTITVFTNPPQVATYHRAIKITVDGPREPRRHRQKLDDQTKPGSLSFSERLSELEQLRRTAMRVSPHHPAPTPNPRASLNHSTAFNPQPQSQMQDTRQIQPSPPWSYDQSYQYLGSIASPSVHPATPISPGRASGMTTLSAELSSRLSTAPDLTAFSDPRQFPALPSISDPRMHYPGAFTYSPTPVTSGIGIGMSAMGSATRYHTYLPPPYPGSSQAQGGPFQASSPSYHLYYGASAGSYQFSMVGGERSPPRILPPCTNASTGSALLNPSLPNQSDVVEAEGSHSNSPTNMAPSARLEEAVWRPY
Target sequence (Q13951 whole entry, looked up): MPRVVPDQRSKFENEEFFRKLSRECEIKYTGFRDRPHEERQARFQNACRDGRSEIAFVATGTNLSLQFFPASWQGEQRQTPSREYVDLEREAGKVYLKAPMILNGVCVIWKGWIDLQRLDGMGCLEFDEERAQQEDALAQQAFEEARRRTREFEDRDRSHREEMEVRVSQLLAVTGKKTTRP
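Interaction loss through any mechanism counts as activity. Pre-formed complex of His-CBF-beta and biotin-RUNX1 (30 nM apiece) is incubated with compound 15 min, then with 50 ng nickel and 50 ng streptavidin beads for 90 min before AlphaScreen detection.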
VDR inhibitor = blocks the human vitamin D receptor; P11473; VDR-SRC2-3 peptide fluorescence polarization, 2 h; Potency, µM, inactives show max response, negative = inhibition, actives largely listed as inhibitors; hit rate 0.93% among 400,000; also: potency is read from the fitted curve at half-maximal effect; % is scaled to controls: 0 for no effect and ±100 for the full control effect
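The screen uses fluorescence polarization to detect compounds that interfere with recruitment of the SRC2-3 coactivator peptide to VDR; plates are read after 2 h at room temperature.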
MBNL1 CUG block = inhibitors of human MBNL1 binding to CUG repeat RNA | Q9NR56 | TR-FRET MBNL1-His/biotin-(CUG)12 binding, 665/545 ratio | Potency, µM (titrated, usually from 57.5 µM), inactives show top-dose activity change, negative = inhibition, actives largely listed as inhibitors | hit rate 0.036% among 280,000; active = well fitted inhibition curve with a large enough effect in the signal ratio, with a control signal flat, not every such curve was filed as active; inconclusive = small, poorly fitted or top-dose-only effect, or effect the other way, or a change in a side signal; inactive = no such curve, though single readings can be large or run the other way; the % refers to the signal ratio; also: potency is read from the fitted curve at half-maximal effect; % is scaled to controls: 0 for no effect and ±100 for the full control effect
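Compound titration spanned 92 nM–58 uM against the MBNL1-His/biotin-(CUG)12 complex. After 60 min at room temperature with 5 nM streptavidin-XL665 and 0.055 ng/ul terbium anti-His, ratiometric 665/545 nm emission (Ex 340 nm) normalized to controls.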
KCNH2 WT inh = inhibitors of human wildtype KCNH2 potassium channel | Q12809 | U2OS, BacMam KCNH2, thallium flux FluxOr; hits give low values | activity change, % at 1.84 µM | hit rate 0.37% among 340,000;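 active = maximum activity change below -70%; inconclusive = maximum activity change between -70% and -50%; inactive = maximum activity change above -50%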; also: % is scaled to controls: 0 for no effect and ±100 for the full control effect
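U2OS cells were transduced with wild-type KCNH2 virus (2.03 x 10^8 / mL) for 4 h at room temperature, then cultured overnight at 37 C. Thallium flux was read with FluxOr dye. Rate constants were normalized to DMSO controls.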
PLK1 PBD block = inhibitors of human PLK1 polo-box domain binding | P53350 | Plk1 PBD binding of FITC phosphopeptide, fluorescence polarization | Potency, µM, for the others: max response, negative = inhibition, most hits filed as inhibitors | hit rate 2.8% among 360,000 | AID 720504; also: potency is read from the fitted curve at half-maximal effect; series mostly up to about 57 µM; % is scaled to controls: 0 for no effect and ±100 for the full control effect; nearly all actives have a fitted effect of over 65% in size
KCNH2 3.1 block = inhibitors of human KCNH2 3.1 potassium channel isoform | U2OS KCNH2 3.1, thallium flux FluxOr; hits give low values | activity change, % (tested at about 1.8 µM) | hit rate 0.95% among 340,000;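 active = maximum activity change below -70%; inconclusive = maximum activity change from -70% to -50%; inactive = maximum activity change above -50%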;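 also: thallium influx rate constant from kinetic fluorescence after stimulation buffer; % is scaled to controls: 0 for no effect and ±100 for the full control effect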
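Measured as rate of thallium-driven FluxOr signal in transduced U2OS cells carrying the 3.1 channel, read kinetically for 2 min upon stimulation; values are rate constants scaled to DMSO control wells.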
An asterisk follows results filed as active; i = inactive; ? = inconclusive; · = no result shown; [ ] = dose if it differs, or a comment. Unless noted, calls follow the shape of the dose curve; as a rule, active = well fitted curve in the direction sought with a large enough effect; inconclusive = small, poorly fitted or top-dose-only effect, or another doubt; inactive = no such curve, though single readings can be large; an effect the other way counts as inactive or inconclusive.

SMILES	CBFb RUNX1 block	VDR inhibitor	MBNL1 CUG block	KCNH2 WT inh	PLK1 PBD block	KCNH2 3.1 block
CCc1ccc2nc(N(CCN(C)C)C(=O)/C=C/c3cccs3)sc2c1	·	1%	33%	-43	2%	-127*
O=c1c2cc([N+](=O)[O-])ccc2sn1-c1ccccc1	·	·	·	6	2.7µM*	15
COc1cc(C(=O)NCCCc2nc3ccccc3n2CC(C)C)cc(OC)c1OC	·	-11%	·	·	·	·
CCOC(=O)c1sc(N)nc1C(F)(F)F	·	-14%	·	-7	27µM*	-15
Cc1ccc(CSc2nnnn2C)cc1	4%	-11%	-5%	2	-12%	-98*
CCCCCCCNC(=O)C1(CC2CC(c3cccc(Br)c3)=NO2)CCN(C(=O)c2ccccc2)CC1 (stereo unspecified)	·	-22%	·	-71*	-19%	?
CCC1Sc2ccc(S(=O)(=O)N3CCN(c4ccccc4)CC3)cc2NC1=O (stereo unspecified)	·	?	-10%	0	3.4µM*	-19
N#C/C(=C/c1ccc(Br)s1)C(=O)NCCc1c[nH]c2ccccc12	-24%	8%	·	-74*	-5%	-7
Cc1cc(C(=O)NNC(=O)/C=C/c2ccco2)c(C)o1	·	?	·	1	24µM*	14
CCn1c(SC(=O)NC2CCCCC2)nnc1-c1cccs1	-4%	9%	?	-3	2.7µM*	2
FC(F)(F)c1cc(Cl)c2nnc(-c3cccnc3)n2c1	5%	16%	2%	-7	0%	4
CCOC(=O)C1=C(C)NC(C)=C(C(=O)OCC)C1c1cn(-c2ccccc2)nc1-c1ccco1	1%	4%	5%	-1	-9%	0
COc1ccc(C(=O)NC2CC(C)(C)Cc3c2cnn3-c2ccccc2)cc1OC (stereo unspecified)	·	-4%	-1%	2	-7%	-6
O=C(NCCN1CCN(c2ccccc2)CC1)c1cccn2c(=O)c3ccccc3nc12	2%	3%	11%	-27	-12%	-38
CN(O)/C=C1\C(=O)Nc2ccccc21	-5%	2%	10%	0	-13%	3
CCOC(=O)C1=C(CS(=O)(=O)c2ccc(C(C)(C)C)cc2)NC(=O)NC1c1cccc(OC)c1 (stereo unspecified)	·	-22%	·	·	·	·
CN(C)CC(C(=O)c1ccccc1)c1ccccc1 (stereo unspecified)	1%	50µM*	1%	-10	-11%	7
CCOC(=O)c1c(C)[nH]c(C)c1S(=O)(=O)NCC(=O)NCc1cccc(Br)c1	·	10%	·	·	·	·
COc1cc(-c2nn3c(-c4cc(-c5ccccc5)n[nH]4)nnc3s2)cc(OC)c1OC	·	-13%	·	·	·	·
COc1ccccc1NC(=O)CSc1nnnn1-c1ccccc1F	·	-9%	-1%	-22	27µM*	8
CCCSc1nc(-c2ccccc2)[nH]c1S(=O)(=O)c1ccc(C)cc1	·	-5%	·	·	·	·
Cc1ccc(Sc2ccccc2CN(C)C)c(N)c1	19%	1%	·	·	·	·
COc1ccc(C2=CC3=C(Br)C(=O)C(C)(OC(=O)c4ccc(Cl)nc4)C(=O)C3=CO2)cc1 (stereo unspecified)	-6%	-8%	24%	-16	12µM*	17
CCc1c(C)sc2c1CCN(C(=O)Nc1cc(C)ccc1OC)C2c1ccc(F)cc1 (stereo unspecified)	·	13%	·	·	·	·
O=c1c2c3c(sc2n(Cc2cc(=O)n4ccccc4n2)c(=O)n1-c1ccccc1)CCC3	·	-20%	·	·	·	·
SMILES	CBFb RUNX1 block	VDR inhibitor	MBNL1 CUG block	KCNH2 WT inh	PLK1 PBD block	KCNH2 3.1 block
Cc1ccc(C)c(-n2sc3ccc(F)cc3c2=O)c1	·	20µM*	·	-8	2.1µM*	4
Cc1ccc(-c2nc(CCNC(=O)C(=O)Nc3ccc(C)c(C)c3)cs2)cc1	·	0%	·	·	·	·
Cc1ccc(NC(=O)CN2CCCN(Cc3cc(C)ccc3C)S2(=O)=O)c(Cl)c1	·	6%	·	·	·	·
C=CCN1c2ccccc2[C@]23C[C@@H](C(=O)OC)N(S(=O)(=O)c4cccs4)C2=NC(C(=O)OC)=C(C(=O)OC)[C@H]13	0%[13.1 µM]	·	·	·	·	·
COC(=O)Cn1c(Cc2ccccc2)nc2ccccc21	·	-19%	1%	-1	6µM*	-3
CCc1ccc(N(CC(=O)O)S(=O)(=O)c2c(C)noc2C)cc1	7%	-9%	-3%	-14	30µM*	3
CCC1S/C(=N/N=C/c2ccco2)N(Cc2ccccc2)C1=O (stereo unspecified)	24%	-16%	-1%	6	4%	-3
Cc1ccccc1C(=O)Nc1cccc(NC(=O)c2cccnc2)c1	·	23%	1%	-78*	0%	-12
O=C1NC2(CCCCCC2)C(=O)N1Cc1cccc([N+](=O)[O-])c1	·	?	?	14	27µM*	-13
CC(=O)Cn1cnc2c(sc3nc(C)cc(C)c32)c1=O	3%	11%	6%	-13	-7%	19
S=C(NCCCN1CCOCC1)N1CCN(c2nc(-c3ccccc3)cs2)CC1	-4%	-12%	-16%	16	-21%	-5
O=C(NNC(=S)NC1CCCCC1)c1cccc(S(=O)(=O)Nc2ccccc2Cl)c1	-6%	-4%	-9%	-6	30µM*	7
Cc1ccc(S(=O)(=O)c2cn(CC(=O)Nc3ccc(F)cc3)c3cc4c(cc3c2=O)OCO4)cc1	·	-4%	·	·	·	·
O=C(Nc1nc2ccc(S(=O)(=O)N3CCCC3)cc2s1)c1ccc(F)cc1	·	-6%	·	·	·	·
Cc1ccc(-c2csc3nc(-c4ccncc4)[nH]c(=O)c23)cc1	5%	-8%	2%	6	17µM*	17
Cc1ccc([N+](=O)[O-])cc1NC(=O)C(C)NS(=O)(=O)c1ccc(F)cc1 (stereo unspecified)	2%	-5%	27%	1	24µM*	18
Nc1ncnc2c1ncn2[C@@H]1O[C@H](C(=O)N2CCN(CC(=O)Nc3cccc4c3CNC4=O)CC2)[C@@H](O)[C@H]1O	13%	-8%	·	·	·	·
CC1(C)Cc2c(cnn2-c2ccc(F)cc2)C(NC(=O)C2=NNC(=O)CC2)C1 (stereo unspecified)	·	?	-2%	10	3µM*	6
CC(C)c1nccn1S(=O)(=O)c1cc(Cl)ccc1Cl	2%	-5%	0%	-5	-3%	-2
O=C(CC(C(=O)O)c1cccc(Cl)c1)c1ccccc1 (stereo unspecified)	·	-1%	0%	0	4%	0

From PubChem BioAssay
